We go through 40 compounds from PubChem BioAssay (Tox21).

Inconclusive results are not listed. Where a call stands in place of a potency, no number is given. Values without a mark were called inactive. Calls of active or inactive are those of the source. The call rests on the fitted dose curve.

The experiment is described as follows: p53 small molecule agonists, cell-based qHTS assay with human liver microsomes (AID 1963577).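 Further: p53 response element beta-lactamase reporter cells with liver microsomes plus NADPH.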 The following applies: HCT-116 p53RE-bla with human liver microsomes, ratio, 16 h; series mostly up to 66 µM. An excerpt: National Center for Advancing Translational Sciences [NCATS]
Division of Preclinical Innovation [DPI]
U.S. Environmental Protection Agency [EPA]
National Institutes of Environmental Health Sciences [NIEHS]
National Toxicology Program [NTP]
U.S. Food and Drug Administration [FDA]
p53, a tumor suppressor protein, is activated following cellular insult, including DNA damage and other cellular stresses. The activation of p53 regulates cell fate by inducing DNA repair, cell cycle arrest, apoptosis, or cellular senescence. The activation of p53, therefore, is a good indicator of DNA damage and other cellular stresses. […] The activation of the reporter gene under culture conditions can be detected by fluorescence intensity.
Tox21 Assay Protocol Summary:
The p53RE-bla cells were dispensed at 4,000cells/3ul/well in 1536-well black-clear bottom plates. After the assay plates were incubated at 37 C, 5% CO2 incubator for 5 hours, 23 nL of compounds dissolved in DMSO, positive controls or DMSO only was transferred to the assay plate. Following compound addition, 3 uL of human liver microsomes (XenoTech, Kansas City, KS) at final concentration of 0.5 mg/mL and 1uL of Beta-Nicotinamide adenine dinucleotide 2-phosphate (NADPH) at final concentration of 0.5 mg/mL were transferred to the assay plate. The plates were incubated at 37 C for 16 hours. 1 uL of LiveBLAzer detection mixture was added to each well and the plates were incubated at room temperature in the dark for 2 h.
A general note: qHTS replaces the single test concentration by a dilution series.
`CCC1COC(=O)O1` (stereo not given): the Potency result is “inactive”.
On the same count and under the same terms, the result for `CC(O)C(CO)C(C)O` (stereo not given) reads “inactive”; that for `CC(C)CC(=O)OCc1ccccc1`, “inactive”.
For the compound `CNc1ccccc1`, the Potency entry is “inactive”.
Still for that read-out and setting: the result for `CN(C)CCCNCCCN(C)C` reads “inactive”.
Same read-out and setting: the same measure for `O=C(O)CCCCCC(=O)O`: “inactive”; for `Cl/C(=C\n1cncn1)c1ccc(Cl)cc1Cl`: “inactive”.
Consider `NNc1nncc2ccccc12`, for which the Potency entry was “inactive”.
Same read-out and setting: the result for `C=C(C)C(=O)OC(C)C` reads “inactive”; that for `CC(C)(C)c1ccc(S)cc1`, “inactive”.
Consider `C[n+]1ccn(Cc2ccccc2)c1`, for which the Potency entry is “inactive”.
Still for that read-out and setting: the same measure for `Cc1ccc(S(=O)(=O)NC(=O)NC2CCCC2)cc1`: “inactive”; for `CCC(O)CO` (stereo not given): “inactive”; for `Cc1cc(C)c(C(=O)O)c(C)c1`: “inactive”.
On to `CC(C)(c1cc(Br)c(OCC(Br)CBr)c(Br)c1)c1cc(Br)c(OCC(Br)CBr)c(Br)c1` (stereo not given), for which the Potency entry is “inactive”.
Still for that read-out and setting: the result for `C/C=C(\C)C(=O)OCc1ccccc1` reads “inactive”; that for `CCCCC(CC)COP(=O)(OCC(CC)CCCC)OCC(CC)CCCC` (stereo not given), “inactive”; that for `O=C(O)c1ccccc1-n1cc(C(=O)O)c(=O)c2cc(Nc3c(F)cc(F)cc3Cl)c(Cl)cc21`, “inactive”.
`CC(S)C(=O)NCC(=O)O` (stereo not given): the Potency result is “inactive”.
Same read-out and setting: the same measure for `O=C(OCCOCCO)c1ccccc1Nc1cccc(C(F)(F)F)c1`: “inactive”; for `NS(=O)(=O)c1ccccc1Cl`: “inactive”.
Same read-out and setting: the result for `CCCCc1ncc(/C=C(\Cc2cccs2)C(=O)O)n1Cc1ccc(C(=O)O)cc1` reads “inactive”; that for `O=S(=O)(O)c1cccc(S(=O)(=O)O)c1`, “inactive”.
Same read-out and setting: the result for `CC(C)c1cccc(O)c1` reads “inactive”.
With `c1ccc2ncccc2c1`, the Potency result was “inactive”.
The same measure, in the same setting: the same measure for `O=C(O)c1ccccc1S`: “inactive”; for `O=c1[nH]c(=O)c2ccccc2o1`: “inactive”; for `OCCC(F)(F)C(F)(F)C(F)(F)C(F)(F)C(F)(F)C(F)(F)F`: “inactive”.
On the same count and under the same terms, the same measure for `CC(=O)c1ccc2c(c1)CCCC2`: “inactive”; for `CCOc1ccccc1OCC`: “inactive”.
Consider `O=C1OC(=O)c2ccccc21`, for which the Potency entry was “inactive”.
For the compound `CC(=O)[O][Al][O]C(C)=O`, the Potency entry was “inactive”.
For `CC(C)=CCCC(C)CC=O` (stereo not given), the Potency entry is “inactive”.
Same read-out and setting: the result for `CCCCCC/C=C/C(=O)OC` reads “inactive”.
On the same count and under the same terms, the result for `Clc1cc(Cl)c(Cl)c(Cl)c1Cl` reads “inactive”.
Regarding `Nc1c(NC/C=C\COc2cc(CN3CCCCC3)ccn2)c(=O)c1=O`, the activation was -4.01% [at 13.5 µM].
As to `c1cnc2cc3c(cc2n1)C1CNCC3C1`, the Potency result is “inactive”.
Same read-out and setting: the same measure for `COC(=O)c1cc(S(N)(=O)=O)ccc1OC`: “inactive”; for `Nc1cc(S(=O)(=O)O)cc2cc(S(=O)(=O)O)cc(O)c12`: “inactive”; for `CCN1CCCC(OC(=O)C(c2ccccc2)c2ccccc2)C1` (stereo not given): “inactive”.
